Source: PubChem BioAssay (National Center for Advancing Translational Sciences (NCATS))
HCMV antiviral: qHTS Assay for inhibitors of the human cytomegalovirus (HCMV); 410,000 tested, 4.5% active; activity change, negative = inhibition, % at 57.5 µM; AID 1259415, 2018; HFF cells, HCMV-luciferase reporter, 72 h; hits give low values; in the data active = activity change below about -60%; inconclusive = no clear call, values can overlap the other calls; inactive = above about -39%
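Two compound doses tested in HFFs infected with HCMV-luciferase, MOI 1 PFU/cell, 72 h at 37C. Lysate luminescence read with OneGlo; data normalized against buffer-only and 10uM Salinomycin inhibitor controls.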
CHX counter: Cycloheximide Counterscreen for Small Molecule Inhibitors of Shiga Toxin; cell reporter, cycloheximide protein synthesis inhibition counterscreen; max response, %; 300,000 tested, 12% active; AID 2314, 2010; in the data active = max response mostly above about 13%, no sharp cut-off; inactive = mostly below about 14%; also: read at 38.3 µM for the half of the compounds with a filed dose
Shiga inhibitor: A qHTS for Small Molecule Inhibitors of Shiga Toxin; 290,000 tested, 9.2% active; inhibition, % at 38.7 µM; AID 2315, 2010; Vero cells, Shiga toxin protein synthesis inhibition reporter; in the data active = inhibition mostly above about 28%, no sharp cut-off; inactive = mostly below about 43%
Pf growth 48h: Primary qHTS for delayed death inhibitors of the malarial parasite plastid, 48 hour incubation; P. falciparum luciferase growth in erythrocytes, 48 h; Potency, µM (highest dose often 28.7 µM), actives largely listed as inhibitors; 310,000 tested, 5.9% active; AID 504832, 2011
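Luciferase-expressing parasites in RBCs, 2% Hct / 0.1% parasitemia final; RPMI 1640 + 0.5% Albumax; 37 C, 5% CO2, one generation; luminescence read-out, lower signal = inhibition.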
HCV inh: qHTS Assay for Inhibitors of Hepatitis C Virus (HCV). Huh7.5.1 HCVcc-Cre infection, luciferase reporter, 44 h. Potency, µM (series often up to 41.8 µM), actives largely listed as inhibitors. 340,000 tested, 3.4% active
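After 44 h co-culture of compound, cells and HCVcc-Cre (~0.5 moi), substrate is added for 15 min at room temperature and luciferase measured over 15 sec. Cells were seeded at 1,000/well and pre-cultured 4 h.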
Pf growth 96h: Primary qHTS for delayed death inhibitors of the malarial parasite plastid, 96 hour incubation | P. falciparum luciferase reporter growth, 96 h | Potency, µM (highest dose often 28.7 µM), most hits filed as inhibitors | 320,000 tested, 6.9% active | AID 504834, 2011
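Parasite growth measured via integrated firefly luciferase reporter in P. falciparum. Infected erythrocytes at 2% hematocrit, 0.05% parasitemia final were treated 96 hours at 37 C under 5% CO2, and luminescence was read.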
Each line names hits and unclear results; the compound was inactive in the other large screens. This is a sample that favours compounds with a hit; in the whole collection about 21% have one here. Unless noted, calls follow the shape of the dose curve; as a rule, active = well fitted inhibition curve with a large enough effect; inconclusive = small, poorly fitted or top-dose-only effect, or another doubt; inactive = no such curve, though single readings can be large or run the other way.

CCC1Oc2ccc(C)cc2N(CC(=O)N(Cc2cccnc2)Cc2ccc(C)o2)C1=O (stereo unspecified)	Pf growth 48h 12µM
Cc1cc(N2CCCC2=O)cc(C)c1CN1C(=O)c2ccccc2C1=O	CHX counter 27, HCV inh inconclusive (no result: Pf growth 96h)
COc1cc(C2C(C(=O)/C=C/c3ccccc3)=C(O)C(=O)N2c2ccccn2)ccc1O (stereo unspecified)	none
COc1ccc(C(=O)Nc2oc(-c3ccccc3)c(-c3ccccc3)c2C#N)cc1OC	Pf growth 48h inconclusive, HCV inh 11µM, Pf growth 96h inconclusive
CCN(CC)P(=O)(NC(=O)c1cccn1C)N(CC)CC	Pf growth 96h inconclusive
CC(=O)N(CN1C(=O)CCC1=O)c1ccc(Cl)c(Cl)c1	HCMV antiviral -66.4, Pf growth 96h inconclusive
NC(=O)c1c(NC(=O)c2c(F)cccc2F)sc2c1CCN(Cc1ccccc1)C2	CHX counter 8.3, Shiga inhibitor 19, HCV inh inconclusive
CC1CCN(c2ccc(NC(=O)C3CCCN3S(=O)(=O)c3ccc(F)cc3)cc2)CC1 (stereo unspecified)	Pf growth 48h inconclusive, HCV inh inconclusive, Pf growth 96h 12µM (no result: CHX counter, Shiga inhibitor)
C#CCNC(=O)C1=C[C@H](c2ccc(Br)cc2)[C@@H](CCCO)[C@H](OCC)O1	Pf growth 48h inconclusive
C=C1c2c(Cl)ccc(O)c2C(O)=C2C(=O)[C@@]3(O)C(O)=C(C(N)=O)C(=O)[C@@H](N(C)C)[C@@H]3[C@@H](O)[C@H]12	Pf growth 48h 4.1µM, Pf growth 96h 0.72µM (no result: HCMV antiviral, CHX counter, Shiga inhibitor, HCV inh)
C(=N\n1cnc2ccccc21)/c1cccnc1	CHX counter 19 (no result: Pf growth 48h)
CC(=O)Nc1ccc2nc(NC(=O)c3cccs3)sc2c1	CHX counter 42.9, Shiga inhibitor 77.5
Cc1ccccc1Nc1sc(C(=O)c2ccc(F)cc2)c(N)c1C(=O)NCCc1ccccc1	none (no result: CHX counter, Shiga inhibitor, Pf growth 48h, HCV inh, Pf growth 96h)
CCOC(=O)C(C)Oc1cc(C)cc2oc(=O)c3c(c12)CCCC3 (stereo unspecified)	HCV inh 10µM (no result: Pf growth 48h, Pf growth 96h)
Nc1c(C(=O)Nc2ccc3c(c2)OCCO3)nnn1CCc1ccccc1	CHX counter 19.6, Shiga inhibitor 55.7 (no result: Pf growth 48h)
Nc1ccc(C(=O)Nc2cccc(NC(=O)c3ccc(N)cc3)c2)cc1	Pf growth 96h inconclusive
O=C(NC1CCCCC1)c1ccc(-c2ccccc2[N+](=O)[O-])o1	CHX counter 43.9, Shiga inhibitor 105.1, HCV inh inconclusive
COc1cccc(C(=O)C2CCCN(Cc3cccc(OCCO)c3)C2)c1 (stereo unspecified)	Pf growth 48h inconclusive, Pf growth 96h 4.7µM
COC(=O)c1scc(-c2ccc(C)cc2)c1S(=O)(=O)Nc1ccc(F)cc1F	none (no result: CHX counter, Shiga inhibitor, Pf growth 48h, HCV inh, Pf growth 96h)
COc1cc(OC)cc(N(C(=O)C2COc3ccccc3O2)C(C(=O)NC2CCCCC2)c2ccc(O)cc2)c1 (stereo unspecified)	HCMV antiviral -77, Pf growth 48h 13µM, HCV inh inconclusive, Pf growth 96h 7.4µM
CCOC(=O)N1CCC(NC(=O)C2CCCCN2S(=O)(=O)c2ccc(F)cc2)CC1 (stereo unspecified)	Pf growth 96h 1µM (no result: Pf growth 48h)
COc1ccc2c3c([nH]c2c1)C(C)=NCC3	HCMV antiviral inconclusive, Pf growth 96h inconclusive
CCC(=O)Nc1sc2c(c1C(N)=O)CCN(Cc1ccccc1)C2	CHX counter 13, Shiga inhibitor 24
COC(=O)C1=C(c2ccc(OC(F)(F)F)cc2)C[C@@H]2CC[C@H]1N2C(=O)NCc1ccc(F)cc1	Pf growth 48h inconclusive, HCV inh inconclusive, Pf growth 96h inconclusive (no result: CHX counter, Shiga inhibitor)
O=C1CCC(=O)N1CN(C(=O)c1ccco1)c1ccc(Cl)c(Cl)c1	Pf growth 96h 10.4µM
CCN(CC(=O)Nc1cc(Cl)ccc1C)C(=O)C1CC(=O)N(Cc2ccccc2)C1 (stereo unspecified)	HCV inh inconclusive (no result: CHX counter, Shiga inhibitor)
O=C(c1cc2ccccc2o1)N(C1CC1)C1(C(=O)Nc2ccccc2)CCCC1	Pf growth 48h inconclusive, HCV inh inconclusive
Cc1c(OCC(=O)NCc2cccnc2)ccc2c3c(c(=O)oc12)CCCC3	Pf growth 96h 13.1µM
O=C(CSc1nc2ccccc2nc1N1CCCCC1)N1CCN(c2ccccc2)CC1	HCMV antiviral inconclusive, Pf growth 48h inconclusive
O=C(Cc1ccccc1)Nc1ccc(NC(=O)c2ccccc2)nc1	CHX counter 37.5, Shiga inhibitor 174.2, Pf growth 96h inconclusive
Cc1ccnc(NC(=O)C(C)N2C(=O)c3ccccc3S2(=O)=O)c1 (stereo unspecified)	Pf growth 48h inconclusive (no result: CHX counter, Shiga inhibitor)
O=C(Nc1cccnc1)c1cccc([N+](=O)[O-])c1	none
COc1ccc(CCNC(=O)c2ccc(SC)cc2OC)cc1	Pf growth 48h inconclusive, Pf growth 96h 2.6µM
CC(C)(C)c1ccc(C(=O)N2CCCC2c2cccs2)cc1 (stereo unspecified)	Pf growth 48h 15µM, Pf growth 96h inconclusive
COC(=O)C1=C(c2ccc(F)cc2OCc2ccccc2)C[C@@H]2CC[C@H]1N2C	Pf growth 48h inconclusive, Pf growth 96h inconclusive (no result: CHX counter, Shiga inhibitor)
O=C(CSc1nc(=O)n2ccccc2n1)Nc1ccc2c(c1)OCO2	none (no result: CHX counter, Shiga inhibitor)
CC1CCc2nc3ncn(Cc4cccc(F)c4)c(=O)c3cc2C1 (stereo unspecified)	none (no result: CHX counter, Shiga inhibitor, Pf growth 48h, HCV inh, Pf growth 96h)
Cc1sc(NC(=O)c2ccco2)c(CN2CCN(Cc3ccccc3)CC2)c1C	Pf growth 48h 9.3µM, HCV inh inconclusive, Pf growth 96h inconclusive
CCOc1ccc(CNC(=O)C2CCCN(S(=O)(=O)c3ccc4c(c3)CCCC(=O)N4)C2)cc1 (stereo unspecified)	none (no result: CHX counter, Shiga inhibitor, Pf growth 48h, HCV inh, Pf growth 96h)
CC(C)c1nc2oc3c(N(C)CCO)ncnc3c2c2c1CCC2	Pf growth 48h inconclusive, Pf growth 96h 0.83µM
CC1(c2nnnn2Cc2ccccc2)CCC(=O)N1Cc1ccc(F)cc1 (stereo unspecified)	none (no result: CHX counter, Shiga inhibitor, Pf growth 48h, HCV inh, Pf growth 96h)
CCCCCn1c(SCC(=O)OCC)nc2cc(C(=O)N3CCC(C(N)=O)CC3)ccc2c1=O	none
O=C(COC(=O)c1cc(-c2cccs2)nn1-c1ccccc1)Nc1cccc([N+](=O)[O-])c1	HCMV antiviral inconclusive
Cc1ccc(-n2nc3c(=O)n(CCCC(=O)NCCN4CCN(C)CC4)nc(C)c3c2C)cc1	HCMV antiviral inconclusive, Pf growth 48h inconclusive, Pf growth 96h 12µM
CCOC(=O)Cc1csc(NC(=S)NC(=O)c2ccc(C)cc2)n1	HCMV antiviral -96.0, Pf growth 48h 2.94µM, Pf growth 96h 3.7µM
CCC(C)(C)NC(=O)C1CCN(S(=O)(=O)c2ccc3c(c2)CCCN3C(C)=O)CC1	none (no result: CHX counter, Shiga inhibitor, Pf growth 48h, HCV inh, Pf growth 96h)
O=C(O)c1cccc(N=NN2CCOCC2)c1	CHX counter 18
